The nature of this test: enhancers of NK cell killing of ovarian tumor cells, primary screen, imaging, OVCAR3, primary NK cells, calcein-AM imaging (AID 1508625).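 Further: compound given to NK cells 16 h before adding targets at 1.5 to 1 ratio.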 The settings on record: OVCAR3 lysis by primary NK cells, at 5 µM; z-score: measured here: robust Z-score, single-point normalisation.

On to `Cc1ccc(C)c(NC(=O)c2ccc(-c3ccccc3)cc2)c1`, for which the corrected activity, negative = more killing was -4.26% and the z-score is -1.81.
For the compound `O=C(Nc1ccccc1C(=O)O)c1cc(S(=O)(=O)Nc2ccc(Br)cc2)ccc1Cl`, the corrected activity, negative = more killing was -14.5% and the z-score is -3.06.
For `COc1ccc(Oc2c(C(F)(F)F)oc3cc(OC(=O)c4ccc(OC)c(OC)c4)ccc3c2=O)cc1`, the corrected activity, negative = more killing was -1.55% and the z-score is -0.672.
In the same order, the values of `COC(=O)c1ccc(COC(=O)c2ccc([N+](=O)[O-])c(C)c2)cc1` are -0.897% and -0.499.
Consider `COc1ccc(-c2n[nH]c(=S)o2)cc1`, for which the corrected activity, negative = more killing was -4.44% and the z-score was -1.69.
For `CCOc1ccc2nc(SCCC(=O)Nc3ccc(OC)cc3)sc2c1`, in that order: -5.58% and -2.99.
Take `COc1ccc(-c2csc(Nc3ncccn3)n2)cc1OC`: the corrected activity, negative = more killing was -2.57% and the z-score is -1.15.
Consider `O=C(O)C1C2C=CC(O2)C1C(=O)Nc1ccccc1C(F)(F)F` (stereo unspecified), for which the corrected activity, negative = more killing is -3.8% and the z-score was -1.56.
Regarding `Cc1ccc(C(=O)O)c(C(=O)Nc2cccnc2)c1`, the corrected activity, negative = more killing was -0.349% and the z-score is -0.143.
In the case of `CCCc1sc(N2CCN(C(=O)c3ccccc3)CC2)nc1-c1ccccc1`, the corrected activity, negative = more killing was -5.71% and the z-score is -1.77.
`Cc1ccc(C=Cc2nc3ccccc3[nH]2)cc1`: the corrected activity, negative = more killing is 2.68% and the z-score is 0.723.
In the same order, the values of `COc1ccc(OC)c(NC(=O)C(N)=O)c1` are 1.08% and 0.459.
For `COC(=O)c1cc(C=O)c(O)c(C=O)c1`, in that order: -2.3% and -1.01.
For `Cc1ccc2c(C)nc(SCc3ccc(Cl)cc3)nc2c1`, the corrected activity, negative = more killing was -2.17% and the z-score was -0.674.
For the compound `Cc1ccc(Cl)cc1N1C(=O)CN(Cc2cccs2)C1=S`, the corrected activity, negative = more killing was -2.1% and the z-score is -0.567.
In the case of `Cc1cccc(OCCn2c(=N)n(CC(N)=O)c3ccccc32)c1`, the corrected activity, negative = more killing was -6.66% and the z-score is -1.99.
With `Cc1ccccc1CSC1=NCCN1C(=O)c1ccc(OC(C)C)cc1`, the corrected activity, negative = more killing is -4.64% and the z-score is -1.14.
For the compound `COc1ccc(C(=O)N2CCN(CC=Cc3ccccc3)CC2)cc1`, the corrected activity, negative = more killing is -1.03% and the z-score is -0.422.
On to `COCCNCCCSc1ccc(Cl)cc1`, for which the corrected activity, negative = more killing was -1.98% and the z-score is -0.737.
Turning to `C=CCSc1nc(C)c2cc(C)ccc2n1`, the corrected activity, negative = more killing is -2.18% and the z-score is -0.675.
For the compound `CCOc1ccc2nc(SCC(=O)NC3CC3)sc2c1`, the corrected activity, negative = more killing is -5.49% and the z-score is -1.7.
On to `Cc1ccccc1OCC(=O)N1N=C2CCCCC2C1(O)C(F)(F)F` (stereo unspecified), for which the corrected activity, negative = more killing was -5.48% and the z-score was -2.09.
As to `COc1ccc(NC(=O)C(N)=O)cc1`, the corrected activity, negative = more killing was -3.82% and the z-score was -1.62.
For the compound `O=c1c2cc(N3CCCCC3)ccc2[nH]c(=S)n1Cc1ccccc1`, the corrected activity, negative = more killing is -6.78% and the z-score was -1.8.
Take `COc1ccc(CNC(=O)CSc2nc3cc(Cl)ccc3s2)cc1`: the corrected activity, negative = more killing is -1.73% and the z-score was -0.516.
As to `Cc1ccc2nc(-c3ccc(Cl)c(NC(=O)Cc4ccccc4)c3)oc2c1`, the corrected activity, negative = more killing was -3.3% and the z-score is -1.77.
As to `Cc1ccc(Nc2nc(C)cc(C)c2C(N)=O)cc1`, the corrected activity, negative = more killing is -3.73% and the z-score is -1.66.
Regarding `CN1C(=O)C(=O)C(=C(O)c2ccc(Br)cc2)C1c1ccccc1` (stereo unspecified), the corrected activity, negative = more killing is -1.99% and the z-score is -0.867.
On to `Brc1ccc(-c2noc(CSc3ccccc3)n2)cc1`, for which the corrected activity, negative = more killing was -0.336% and the z-score is -0.187.
In the case of `Cc1onc(-c2ccccc2)c1C(=O)Nc1cccc(Br)c1`, the corrected activity, negative = more killing is -5.57% and the z-score was -1.98.
With `Cc1cc(OCCCN2CCCCCC2)ccc1[N+](=O)[O-]`, the corrected activity, negative = more killing was 0.702% and the z-score was 0.391.
For the compound `CC(C(=O)N1CCN(c2ccccc2)CC1)c1ccc([N+](=O)[O-])cc1` (stereo unspecified), the corrected activity, negative = more killing is -3.44% and the z-score was -1.91.
In the same order, the values of `Cc1ccc(Cl)cc1-n1c(CCC(=O)O)ccc1-c1ccccc1` are 1.25% and 0.373.
In the same order, the values of `COc1ccc(C(O)=C2C(=O)C(=O)N(c3ccccn3)C2c2ccc(C(C)C)cc2)cc1` (stereo unspecified) are -1.15% and -0.498.
Regarding `CC(C(=O)NCCCN1CCOCC1)c1ccc([N+](=O)[O-])cc1` (stereo unspecified), the corrected activity, negative = more killing was -5.52% and the z-score was -3.07.
For `CN(C)S(=O)(=O)c1ccc(C(O)=C2C(=O)C(=O)N(Cc3cccnc3)C2c2ccc(Cl)cc2)cc1` (stereo unspecified), in that order: -2.24% and -0.973.
With `CC1C(=O)NN=C1C(=O)NN=Cc1cccnc1` (stereo unspecified), the corrected activity, negative = more killing was -3.57% and the z-score is -1.56.
On to `O=C(c1ccccc1F)N1CCN(c2cc(N3CCCCC3)c(F)cc2[N+](=O)[O-])CC1`, for which the corrected activity, negative = more killing was -2.72% and the z-score was -0.843.
In the same order, the values of `CS(=O)(=O)N(CC(=O)N1CCOCC1)c1ccc2c(c1)OCCO2` are -1.8% and -1.
In the case of `COCCNCC(O)Cn1c2ccccc2c2ccccc21` (stereo unspecified), the corrected activity, negative = more killing is 2.4% and the z-score was 0.916.
Regarding `CCCCOC(=O)c1ccc2c(c1)C(=O)N(c1cccc(Cl)c1)C2=O`, the corrected activity, negative = more killing is -8.14% and the z-score is -2.52.
For the compound `C(=Cc1ccccc1)CN1CCN(C2c3ccccc3-c3ccccc32)CC1`, the corrected activity, negative = more killing is -0.148% and the z-score was -0.0313.
In the case of `CCOc1ccccc1C(=O)N1CCN(c2ccccc2OCC)CC1`, the corrected activity, negative = more killing was -2.5% and the z-score is -1.03.
In the case of `CCC(Sc1nc(C)cc(C)n1)C(=O)Nc1nnc(C)s1` (stereo unspecified), the corrected activity, negative = more killing is -9.03% and the z-score was -2.8.
In the same order, the values of `O=C(NCc1ccccc1)c1ccc2c(=O)n(-c3cc(C(F)(F)F)ccc3Cl)c(=S)[nH]c2c1` are -5.46% and -1.74.
Turning to `COc1ccc(-c2ccc3c(N)c(C(=O)Nc4ccc(Br)cc4)sc3n2)cc1`, the corrected activity, negative = more killing is -3.35% and the z-score is -1.
Consider `CC(C)c1ccc(CNc2c([N+](=O)[O-])c(=O)oc3ccccc23)cc1`, for which the corrected activity, negative = more killing is -0.839% and the z-score was -0.312.
For `CCCc1c(C)c2cc3c(C)coc3cc2oc1=O`, the corrected activity, negative = more killing is -6.81% and the z-score is -2.03.
